The panel holds about 79,000 compounds, 15% with a hit somewhere; the sample as a whole holds those more often. Cut-off read from the data, not from the text of the source: active = growth inhibition above about 70%; inactive = the rest.
Tests used:
[1] = NCI Yeast Anticancer Drug Screen. Data for the rad50 strain (AID 155);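 note: 0% = growth of vehicle-only cultures of the same strain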; conditions: S. cerevisiae rad50 strain growth inhibition; at 50.0 µM; active compounds read high
Summary of the method: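 Vehicle-treated cultures provide the reference for the growth inhibition reported for compound-exposed, repair-deficient yeast.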

[2] = NCI Yeast Anticancer Drug Screen. Data for the mec2-1 strain (AID 157); conditions: S. cerevisiae mec2-1 strain, at 50.0 µM, active compounds read high
Summary of the method: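 Yeast mec2-1 mutant treated with compound. Readout: growth inhibition vs vehicle controls.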

[3] = NCI Yeast Anticancer Drug Screen. Data for the sgs1 mgt1 strain (AID 161);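 note: 0% = growth of cultures given vehicle only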; conditions: S. cerevisiae sgs1 mgt1 strain, at 50.0 µM, active compounds read high
Summary of the method: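 Inhibition of yeast growth, normalised to vehicle-treated controls, is reported for a strain bearing genetic alterations in DNA damage repair.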

[4] = NCI Yeast Anticancer Drug Screen. Data for the cln2 rad14 strain (AID 165);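 note: 0% = growth equal to vehicle treated cultures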; conditions: S. cerevisiae cln2 rad14 strain, at 50.0 µM, active compounds read high
Summary of the method: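 cln2 rad14 yeast strain; compound exposure; growth inhibition read vs vehicle controls.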

[5] = NCI Yeast Anticancer Drug Screen. Data for the bub3 strain (AID 167); conditions: S. cerevisiae bub3 mutant strain, at 50.0 µM, active compounds read high
Summary of the method: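 Mutant yeast screening strain plus compound; vehicle-treated cultures serve as the 0% inhibition reference.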

[6] = NCI Yeast Anticancer Drug Screen. Data for the mlh1 rad18 strain (AID 175); conditions: S. cerevisiae mlh1 rad18 strain growth inhibition; at 50.0 µM; active compounds read high
Summary of the method: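 Yeast w/ defined DNA-repair lesions; compound exposure; growth vs vehicle controls → % inhibition.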

Measured: growth inhibition

Cc1cc(Cl)cc2c1NC(=O)C2(O)CC(=O)c1ccco1 (stereo unspecified)
inactive: [1] 6.55% | [2] -12.4% | [3] -13.8% | [4] 9.65% | [5] -11.7% | [6] -4.65%

O=C(O)c1ccncc1C(=O)c1csc2ccccc12
inactive: [1] 7.9% | [2] 14.2% | [3] 27.1% | [4] 22.1% | [5] 30.4% | [6] 19.3%

Cn1c(=O)c2sc3cc4c(cc3c2c2ccccc21)sc1c(=O)n(C)c2ccccc2c14
inactive: [1] 23.2% | [2] -8.1% | [3] 22.9% | [4] 3.85% | [5] 23.2% | [6] 24.9%

Cc1[nH]c2cc([N+](=O)[O-])ccc2c1C
inactive: [1] 0.45% | [2] -35.2% | [3] -10.1% | [4] 21.8% | [5] 1.3% | [6] -0.5%

N#CC(C(=O)/C(=N\NC(N)=O)C(C#N)c1ccc(Cl)cc1)c1ccc(Cl)cc1 (stereo unspecified)
inactive: [1] -33.6% | [2] -7.25% | [3] -22.1% | [4] 2.4% | [5] -7.05% | [6] -4.3%

C/C(=N/OC1=CC(=O)CC(C)(C)C1)c1ccccc1
inactive: [1] 1.8% | [2] 0.8% | [3] 0.3% | [4] -52.9% | [5] 24.1% | [6] 0.6%

O=C(O)Cc1ccc(-c2ccccc2)cc1
inactive: [1] 29.1% | [2] 23.6% | [3] 21.2% | [4] 6.45% | [5] 20.5% | [6] 25.4%

CN(CCC#N)c1ccc(/C=C(\C#N)c2ccc(Br)cc2)cc1
inactive: [1] 12.2% | [2] -23.8% | [3] 13.6% | [4] -12% | [5] -0.85% | [6] -18.9%

N/C=N/OC(=O)c1ccccc1
inactive: [1] 11.5% | [2] 14.4% | [3] 11.8% | [4] 4.7% | [5] 0.5% | [6] 8.25%

Nc1ccc(C(=O)O)c(O)c1.Nc1ccc(C(=O)O)c(O)c1.[Cu]
inactive: [1] -13.4% | [2] 2.4% | [3] -20.3% | [4] 3.6% | [5] -1.95% | [6] -5.05%

CC1CCCCC1NC(=O)c1ccccc1 (stereo unspecified)
inactive: [1] -12% | [2] -10.6% | [3] -5.2% | [4] -34.8% | [5] -13.7% | [6] -3.1%

CC(=O)OCC(=O)[C@H]1CC[C@@H]2[C@]1(C)CC=C1[C@]23C=C[C@]2(C[C@@H](OC(C)=O)CC[C@]12C)C1C(=O)OC(=O)C13 (stereo partly specified)
inactive: [1] -9.65% | [2] 3.4% | [3] -0.6% | [4] -8.35% | [5] 4.65% | [6] 26.9%

O=C(O)CCSc1ccc([N+](=O)[O-])cc1
inactive: [1] -7.3% | [2] -18.6% | [3] -4.75% | [4] -44.1% | [5] -11.5% | [6] 52.6%

CCOC(=O)C(C)C(CCC#N)(C(=O)OCC)C(=O)OCC (stereo unspecified)
inactive: [1] -9.9% | [2] -24.1% | [3] -24% | [4] -0.35% | [5] -11.8% | [6] -9.3%

CCOC(=O)COc1ccc2c(C)cc(=O)oc2c1[N+](=O)[O-]
inactive: [1] 11.4% | [2] -6.85% | [3] 2.1% | [4] 6.95% | [5] 6.6% | [6] 35.5%

NNC(=O)c1nc[nH]c1C(=O)NN
inactive: [1] 2.95% | [2] -2.6% | [3] 21.5% | [4] -14.3% | [5] -7.6% | [6] 32%

O=C(/C(=C\C(=O)c1cccs1)c1ccsc1)c1ccc(Br)cc1
inactive: [1] 1.2% | [2] -32% | [3] 11.2% | [4] -25.9% | [5] 14.5% | [6] -17.3%

CC(C)C(O)C[N+](=O)[O-] (stereo unspecified)
inactive: [1] 66.3% | [2] 6.8% | [3] 20.3% | [4] 6.25% | [5] 13.6% | [6] 16.6%

CC(=O)/C(C)=C\C=C(\C)C(C)=O
inactive: [1] -7.2% | [2] -11.5% | [3] -16.2% | [4] -84.5% | [5] -0.45% | [6] -4.7%

CCC1CN2CCc3cc(OC)c(OC)cc3C2CC1CCCl (stereo unspecified)
inactive: [1] -8.6% | [2] 4.05% | [3] -4.5% | [4] -9.7% | [5] -29.9% | [6] -24.7%

O=C(CCCC(=O)Nc1ccccc1)Nc1ccccc1
inactive: [1] -9.35% | [2] -6.9% | [3] -1.55% | [4] -35.2% | [5] -14.1% | [6] -15.7%

OCC1OC(Oc2ccccc2)C(O)C(O)C1O (stereo unspecified)
inactive: [1] 8.15% | [2] 30.6% | [3] 21.8% | [4] -1% | [5] 33% | [6] 24.1%

CCN(CC)c1ccc(C)cc1Cl
inactive: [1] -5.7% | [2] 7.5% | [3] -12.2% | [4] -16.8% | [5] 7.05% | [6] 5.55%

COc1ccc(-n2c(C)nc3c(cnn3C3OC(CO)C(O)C3O)c2=O)cc1 (stereo unspecified)
inactive: [1] 16.2% | [2] -5.6% | [3] -15.1% | [4] -4.15% | [5] -1.9% | [6] 11.2%

O=C(CCl)OC1CCCCC1C1CCCCC1 (stereo unspecified)
inactive: [1] 22.7% | [2] 12.8% | [3] 39.3% | [4] -1.5% | [5] 32% | [6] 39.6%

CCOC(=O)C1C(=O)CC(C)(O)C(C(=O)OCC)C1c1ccc(N(C)C)cc1 (stereo unspecified)
inactive: [1] -32.7% | [2] -15.7% | [3] -3.6% | [4] -37% | [5] -1.4% | [6] -10.2%

CC(C)CCC[C@@H](C)[C@H]1CC[C@@]2(C)C3=C(C(=O)C[C@]12C)[C@@]1(C)CC[C@H](O)C(C)(C)[C@@H]1CC3=O
inactive: [1] 8.5% | [2] -16.7% | [3] 17.1% | [4] -40.6% | [5] 6.1% | [6] 10.3%

CCOC(=O)Cc1csc2[n+]1C(=O)/C(=C/c1cccc(OC)c1O)S2
inactive: [1] 45.1% | [2] 9.8% | [3] 53.4% | [4] -10.2% | [5] 13.3% | [6] 38.2%

Cc1ccc2c(c1)CN(C)CO2
inactive: [1] -15% | [2] 6.45% | [3] 5.6% | [4] -51.4% | [5] -18.1% | [6] -24.1%

CC(C)(C)[Si](C)(C)OC1C(=O)C[C@H]2CCCC[C@@H]12 (stereo partly specified)
inactive: [1] -6.75% | [2] 0.85% | [3] -1.75% | [4] 17.1% | [5] 10.2% | [6] 22.3%

CCOC(=O)/C(=C/c1ccc(C(=O)OC)cc1)N(CC)CC
inactive: [1] -26.5% | [2] -20.5% | [3] -12.1% | [4] 12.2% | [5] -20.1% | [6] -25.8%

Brc1ccc(N=C2NN=CC2(c2ccccc2)c2ccccc2)cc1
inactive: [1] 25.6% | [2] 1.75% | [3] 6.75% | [4] 4.85% | [5] 19.6% | [6] -1.15%

O=C1c2ccccc2C(=O)N1N1C(=O)C2C3CCC(O3)C2C1=O (stereo unspecified)
inactive: [1] 12.8% | [2] 0.4% | [3] 12.9% | [4] 15.9% | [5] 17.5% | [6] 9.3%

CCCCON1C[C@@H](O)C(O)[C@@H](O)C1 (stereo partly specified)
inactive: [1] -25.9% | [2] 8.9% | [3] -37.9% | [4] -13.2% | [5] 13.6% | [6] -4.35%

CC(CC(=N)N)NC(=O)C1CCC(N)=N1 (stereo unspecified)
inactive: [1] 6% | [2] -41.2% | [3] 2.15% | [4] -1.6% | [5] -14.2% | [6] -9.75%

FC1C2=C(SC1(F)F)C1CCC2C1 (stereo unspecified)
inactive: [1] 4.9% | [2] -2.2% | [3] 28.1% | [4] 17.9% | [5] -4.05% | [6] 12.9%

C/C(=C/C(C)C)C(C)(C#N)C(N)=O (stereo unspecified)
inactive: [1] 8.75% | [2] 5.8% | [3] 1.2% | [4] 8.25% | [5] 8.75% | [6] 4.35%

O=C(CCCCC(=O)N1CCOCC1)N1CCOCC1
inactive: [1] -9.3% | [2] -21.9% | [3] -2.45% | [4] -19.6% | [5] 2.1% | [6] -9.4%

Cc1ccccc1NC(=S)N1CCOCC1
inactive: [1] -4.55% | [2] 14.4% | [3] -10.8% | [4] -68.6% | [5] 14.2% | [6] -6.35%

CC(=O)C(=CC=C(c1ccc(N(C)C)cc1)c1ccc(N(C)C)cc1)C(C)=O
inactive: [1] -45.3% | [2] -8.55% | [3] 9.5% | [4] -14.8% | [5] 12.7% | [6] -13.6%

CC(=O)Nc1ccc(OC2=CCN(C)CC2)cc1
inactive: [1] 0.75% | [2] -16.1% | [3] 8.85% | [4] 12.7% | [5] 11.1% | [6] -64.8%
